Hits are enriched below; roughly 10% of the tested compounds scored in any of these assays.
BAZ2B inh: qHTS Assay for Inhibitors of BAZ2B. Bromodomain adjacent to zinc finger domain protein 2B (Homo sapiens), Q9UIF8. AlphaScreen BAZ2B-H3K14Ac peptide displacement. Potency, µM (series often up to 114 µM), inactives show at the top dose activity change, negative = inhibition, actives largely listed as inhibitors. 4.4% of 360,000 active. AID 504333, 2011; note: potency is the fitted concentration of half-maximal effect; % is set by controls: 0 for no effect and ±100 for the full control effect; nearly all actives have a fitted effect of over 60% in size
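Compounds, titrated to a top concentration of 110 uM, were incubated 30 min at room temperature with preformed BAZ2B/acetyl-K14 H3 peptide complex (50 nM each). Proximity signal was measured by AlphaScreen after 20 min with beads.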
CtBP-E1A inh: qHTS Assay for Inhibitors of the CtBP/E1A Interaction; CtBP / adenovirus E1A interaction (AlphaScreen); AlphaScreen GST-E1A/His-CtBP binding, 1536-well; stronger effect = lower value; activity change, % (no concentration beside the values); 0.49% of 340,000 active; in the data active = activity change below about -65%; inconclusive = mostly about -30% to -63%; note: % is set by controls: 0 for no effect and ±100 for the full control effect
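Steps: dispense buffer (Tris pH 8.0, NaCl 300 mM, TCEP 1 mM, BSA, Tween 20); add 5X protein mix (GST-E1A, His-CtBP, 125 nM each); pin 23 nL compound; 2 h at 37 °C, dark; add 5X beads (50 ug/mL); 1 h; read.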
JMJD2A Tudor inh: qHTS Assay for Inhibitors of JMJD2A-Tudor Domain | Lysine-specific demethylase 4A (Homo sapiens), O75164 | AlphaScreen JMJD2A-Tudor / H3K4me3 peptide binding | Potency, µM (highest dose often 114 µM), for the others: top-dose activity change, negative = inhibition, most hits filed as inhibitors | 4.4% of 390,000 active | AID 504339, 2011; note: potency is the fitted concentration of half-maximal effect; % is set by controls: 0 for no effect and ±100 for the full control effect; nearly all actives have a fitted effect of over 50% in size
HP1b chromo inh: HTS for Inhibitors of HP1-beta Chromodomain Interactions with Methylated Histone Tails. AlphaScreen HP1-beta / biotin-H3K9me3 peptide binding. Potency, µM (series often up to 114 µM), for the others: top-dose activity change, negative = inhibition, hits mostly inhibitors. Chromobox protein homolog 1 (Homo sapiens), P83916. 0.56% of 390,000 active; note: potency is the fitted concentration of half-maximal effect; nearly all actives have a fitted effect of over 70% in size
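AlphaScreen: HP1-beta (50 nM) preformed 30 min with biotin-H3(1-18)K9me3 peptide (50 nM) in PBS pH 7.4, 0.01% Tween-20. Compound added for 30 min at RT, then streptavidin donor/nickel chelate acceptor beads (10 ug/mL) for 30 min.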
G9a inh: qHTS Assay for Inhibitors of Histone Lysine Methyltransferase G9a; Histone-lysine N-methyltransferase EHMT2 (Homo sapiens), Q96KQ7; G9a H3K9 monomethylation, AlphaScreen, 2 h; Potency, µM (series often up to 102 µM), inactives show top-dose activity, negative = inhibition, usual class: inhibitors; 8.8% of 350,000 active; AID 504332, 2011; note: potency is the fitted concentration of half-maximal effect; % is set by controls: 0 for no effect and ±100 for the full control effect; nearly all actives have a fitted effect of over 75% in size
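AlphaScreen detection with an anti-monomethyl H3K9 antibody quantified product after a 2 h room-temperature reaction containing 500 nM biotinylated H3K9 peptide, 20 µM SAM and 20 nM enzyme, which had been preincubated 15 min with compound.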
Six1-Eya2 blk: qHTS Assay for Inhibitors of the Six1/Eya2 Interaction. AID 651725, 2012. AlphaScreen GST-Six1/His-Eya2 binding, biochemical; stronger effect = lower value. Homeobox protein SIX1 (Homo sapiens) + Protein phosphatase EYA2 (Homo sapiens), …. 0.56% of 360,000 active. activity change, % (test concentration not listed); in the data active = activity change below about -65%; inconclusive = mostly about -30% to -63%; note: % is set by controls: 0 for no effect and ±100 for the full control effect
Target sequence (O00167 whole entry, looked up): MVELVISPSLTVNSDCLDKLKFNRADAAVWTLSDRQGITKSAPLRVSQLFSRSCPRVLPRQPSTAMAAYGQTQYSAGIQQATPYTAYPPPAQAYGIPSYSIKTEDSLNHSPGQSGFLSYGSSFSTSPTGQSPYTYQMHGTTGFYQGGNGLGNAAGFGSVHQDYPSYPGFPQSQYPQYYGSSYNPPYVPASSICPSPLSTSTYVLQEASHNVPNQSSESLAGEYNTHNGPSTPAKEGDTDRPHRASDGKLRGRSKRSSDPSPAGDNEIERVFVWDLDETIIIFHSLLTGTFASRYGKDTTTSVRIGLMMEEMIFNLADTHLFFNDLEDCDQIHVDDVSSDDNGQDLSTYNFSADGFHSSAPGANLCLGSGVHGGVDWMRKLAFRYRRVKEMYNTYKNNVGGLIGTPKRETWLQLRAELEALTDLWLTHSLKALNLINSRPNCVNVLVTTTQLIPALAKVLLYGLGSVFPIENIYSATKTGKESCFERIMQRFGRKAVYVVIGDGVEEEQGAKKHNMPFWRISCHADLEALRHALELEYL
Target sequence (Q15475 whole entry, looked up): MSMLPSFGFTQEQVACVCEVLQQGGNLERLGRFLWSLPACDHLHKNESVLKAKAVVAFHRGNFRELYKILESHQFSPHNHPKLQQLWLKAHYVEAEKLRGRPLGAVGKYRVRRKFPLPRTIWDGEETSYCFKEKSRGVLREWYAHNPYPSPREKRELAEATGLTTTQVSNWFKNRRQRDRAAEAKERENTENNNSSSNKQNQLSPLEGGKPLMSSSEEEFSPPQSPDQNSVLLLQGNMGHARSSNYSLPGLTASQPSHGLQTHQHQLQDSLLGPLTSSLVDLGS
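AlphaScreen luminescence read after one hour at 37 °C in darkness. Pin-transferred compounds met GST-Six1 and His-Eya2 protein (5X stock 250 nM/500 nM) plus glutathione donor and Ni-chelate acceptor beads (5X, 50 ug/mL).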
The depositor's hits bear a star; ! = not confirmed by another sample; [ ] = remark or other dose. Unless noted, calls come from the whole dose curve; as a rule, active = well fitted inhibition curve with a large enough effect; inconclusive = small, poorly fitted or top-dose-only effect; inactive = no such curve, though single readings can be large or run the other way.

What do the screens show for `COc1ccccc1NC(=O)c1cc2c(CO)cnc(C)c2oc1=Nc1cccc(C(N)=O)c1`?
BAZ2B inh: 1%; JMJD2A Tudor inh: -3%; HP1b chromo inh: 51%; G9a inh: 19%; Six1-Eya2 blk: -18

What do the screens show for `Nc1scc2c(C(=O)O)nn(-c3ccccc3)c(=O)c12`?
BAZ2B inh: inconclusive; JMJD2A Tudor inh: 79µM*; HP1b chromo inh: -1%; G9a inh: -24%[0.501 µM]

Results for COc1ccc(-c2nn[nH]n2)cc1OC ?
BAZ2B inh: inconclusive; CtBP-E1A inh: 5; JMJD2A Tudor inh: -13%; HP1b chromo inh: 31%; G9a inh: -41%; Six1-Eya2 blk: 7

How did CCc1ccc(Nc2n[n+](-c3ccccc3)c(-c3ccc(C(=O)O)cc3)s2)cc1 do in these assays?
BAZ2B inh: 35µM*; CtBP-E1A inh: 4; JMJD2A Tudor inh: 79µM*; HP1b chromo inh: -9%; G9a inh: 32µM*; Six1-Eya2 blk: 0

Results for CCc1nn(-c2ccccc2)c2c1-c1cc(OC)c(OC)cc1C1(N2)C(=O)Nc2ccccc21 (centres undefined) ?
BAZ2B inh: inconclusive; CtBP-E1A inh: 1; JMJD2A Tudor inh: inconclusive; HP1b chromo inh: -21%; G9a inh: 79µM*; Six1-Eya2 blk: -14

What do the screens show for `O=C1NC(=O)/C(=C/c2ccc(-c3cc(C(=O)O)ccc3Cl)o2)S1`?
BAZ2B inh: -12%; JMJD2A Tudor inh: -19%; HP1b chromo inh: 15%; Six1-Eya2 blk: -8

How did Cc1cccc(NC(=S)N/N=C2/CCCCc3ccccc32)c1 do in these assays?
BAZ2B inh: 40µM*; CtBP-E1A inh: inconclusive; JMJD2A Tudor inh: inconclusive; HP1b chromo inh: inconclusive; G9a inh: -10%[59 µM]; Six1-Eya2 blk: inconclusive

How did Cc1ccc(-n2ncc(C(=O)Nc3cc(Cl)ccc3C)c2C2CCNCC2)cc1C do in these assays?
BAZ2B inh: -28%; CtBP-E1A inh: -1; JMJD2A Tudor inh: 2%; HP1b chromo inh: 36%; G9a inh: -40%; Six1-Eya2 blk: -7

What do the screens show for `Clc1ccccc1Nc1nc(-c2cccnc2)cs1`?
BAZ2B inh: 56µM*; CtBP-E1A inh: -3; JMJD2A Tudor inh: -25%; HP1b chromo inh: -16%; G9a inh: -12%[12.7 µM]; Six1-Eya2 blk: 1

Results for CC(C)c1ccc(C2(C)NC(=O)N(CC(=O)NCC3COc4ccccc4O3)C2=O)cc1 (centres undefined) ?
BAZ2B inh: 19%; CtBP-E1A inh: 2; JMJD2A Tudor inh: -23%; HP1b chromo inh: 4%; G9a inh: 22%[12.7 µM]; Six1-Eya2 blk: 1

Results for O=C(CSc1nccc(=O)[nH]1)NC1CCCCCCC1 ?
CtBP-E1A inh: -3; JMJD2A Tudor inh: -5%; HP1b chromo inh: 34%; Six1-Eya2 blk: 3

How did COc1ccc(OC)c(CNC(=O)c2nn(C)c3c2CSc2ccccc2-3)c1 do in these assays?
BAZ2B inh: -3%; JMJD2A Tudor inh: -2%; HP1b chromo inh: 87%; G9a inh: -42%[59 µM]

How did COc1ccc(CN2C(=O)/C(=C/c3ccc(-c4ccc(Cl)c(C(=O)O)c4)o3)SC2=S)cc1 do in these assays?
BAZ2B inh: inconclusive; G9a inh: 32µM*

Results for CC(=O)Oc1cc(C(=O)OCC(=O)N2CCc3ccccc3C2)cc(OC(C)=O)c1OC(C)=O ?
CtBP-E1A inh: -12; JMJD2A Tudor inh: 1.6µM*; HP1b chromo inh: inconclusive; Six1-Eya2 blk: -3

What do the screens show for `CCCOc1ccccc1-c1nc2n[nH]nc2c(=O)[nH]1`?
CtBP-E1A inh: -2; JMJD2A Tudor inh: -1%; HP1b chromo inh: 41%; G9a inh: 14µM*!; Six1-Eya2 blk: -2

What do the screens show for `COc1ccc(/C=C/C(=O)OCn2c(SC)nnc(C)c2=O)cc1OC`?
BAZ2B inh: -6%; CtBP-E1A inh: -7; JMJD2A Tudor inh: -12%; HP1b chromo inh: 21%; G9a inh: inconclusive; Six1-Eya2 blk: 6

How did Cc1ccc(C2CC(=O)N(Cc3ccccc3F)c3c2c(C)nn3-c2nc(C)cc(C)n2)cc1 (centres undefined) do in these assays?
BAZ2B inh: -22%; JMJD2A Tudor inh: -12%; HP1b chromo inh: 60%; G9a inh: -21%[59 µM]

Results for Cc1cccc(C)c1NC(=O)c1ccc(-c2ccc(Cl)cc2Cl)o1 ?
BAZ2B inh: -6%; CtBP-E1A inh: -2; JMJD2A Tudor inh: -19%; HP1b chromo inh: 41%; G9a inh: -29%; Six1-Eya2 blk: 2

What do the screens show for `C[C@@H](C(=O)Nc1ccc2ccccc2c1)[C@H]1C[C@]1(C)[C@H](NS(=O)(=O)c1ccc(-c2ccccc2)cc1)c1ccccc1`?
BAZ2B inh: 0%; CtBP-E1A inh: -1; JMJD2A Tudor inh: -25%; HP1b chromo inh: 15%; G9a inh: -50%; Six1-Eya2 blk: -7

What do the screens show for `O=[N+]([O-])c1cc([N+](=O)[O-])c(Oc2cncc(Cl)c2)cc1NC1CCCCCCC1`?
BAZ2B inh: inconclusive; CtBP-E1A inh: 0; JMJD2A Tudor inh: inconclusive; HP1b chromo inh: inconclusive; G9a inh: inconclusive; Six1-Eya2 blk: -2

What do the screens show for `Cc1ccc2c(c1)sc[n+]2Cc1ccccc1`?
BAZ2B inh: 71µM*; CtBP-E1A inh: 2; JMJD2A Tudor inh: 28µM*; HP1b chromo inh: 21%; G9a inh: inconclusive; Six1-Eya2 blk: -15

Results for CCOc1ccccc1NC(=O)C(NCCc1ccc(OC)cc1)c1ccccc1 (centres undefined) ?
BAZ2B inh: 50µM*; CtBP-E1A inh: 2; JMJD2A Tudor inh: 24%; HP1b chromo inh: 83%; Six1-Eya2 blk: 3

Results for O=c1c2ccccc2oc2nc(-c3ccco3)n(Cc3ccccc3)c(=O)c12 ?
BAZ2B inh: 56µM*; CtBP-E1A inh: -11; JMJD2A Tudor inh: -14%; HP1b chromo inh: 20%; G9a inh: inconclusive; Six1-Eya2 blk: -3

Results for O=C(C[n+]1cccc(C(=O)N/N=C/c2ccc(Br)cc2)c1)c1ccccc1 ?
BAZ2B inh: -9%; JMJD2A Tudor inh: inconclusive; HP1b chromo inh: 27%; G9a inh: 1.4µM*; Six1-Eya2 blk: -8
